Where “and” joins values, the source holds several entries; their conditions need not be identical. Equal values may be shown once. Inconclusive results are not listed. Calls of active or inactive are those of the source. Unless noted, calls come from the whole dose curve.

Consider 6 molecules from PubChem BioAssay (NCATS).

Assay [1] addresses Estrogen receptor (Homo sapiens) (UniProt P03372). As to the kind of experiment: qHTS assay for small molecule antagonists of estrogen receptor alpha signaling (AID 588513; active = well fitted curve in the direction sought with a large enough effect in the signal ratio, with a control signal flat, not every such curve was filed as active; the % refers to the signal ratio; note: % is set by controls: 0 for no effect and ±100 for the full control effect). The gist of the method: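 Fluorescence from CCF4 substrate after 2 h at room temperature gave reporter activity; cells had been exposed to compound and 0.5nM 17-beta-estradiol for 18 h at 37 C. Hill-equation fitting yielded IC50 and maximal response.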

Assay [2] has the same target. As to the kind of experiment: qHTS assay for small molecule agonists of estrogen receptor alpha signaling (AID 588514).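 Note: 0% = vehicle only and 100% = reference agonist; nearly all actives have a fitted effect of over 70% in size.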 A digest of the protocol:
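ER-alpha-UAS-bla GripTite HEK 293 cells in medium with 2% charcoal/dextran-treated FBS were treated with compound titrations at 37 C for 18 hrs; beta-lactamase reporter read by CCF4 fluorescence after 2 hrs at RT.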
On the technique in general: In qHTS, concentration-response curves come from the screen itself.

Assay [3] deals with Peroxisome proliferator-activated receptor delta (Homo sapiens) (UniProt Q03181). Kind of assay: qHTS assay for small molecule agonists of peroxisome proliferator-activated receptor delta signaling (AID 588534).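 Note: 0% = DMSO basal wells and 100% = positive control agonist at 10 µM.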 The gist of the method:
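Cell-based beta-lactamase reporter assay run in agonist mode: cells seeded and incubated 5 hrs at 37 C, compounds added and incubated 18 hrs at 37 C. CCF4 dye fluorescence read after 2 hrs at RT; EC50 and efficacy from Hill fits.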

Assay [4] deals with Peroxisome proliferator-activated receptor gamma (Homo sapiens) (UniProt P37231). As to the kind of experiment: qHTS assay for small molecule agonists of peroxisome proliferator-activated receptor gamma signaling (AID 588536; active = well fitted curve in the direction sought with a large enough effect in the signal ratio, with a control signal flat, not every such curve was filed as active; the % refers to the signal ratio;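 note: 0% = DMSO basal wells and 100% = rosiglitazone at 2 µM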). The gist of the method:
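Ratiometric blue/green fluorescence (405 nm excitation; 460 and 530 nm emission) from CCF4-loaded HEK293 reporter cells serves as signal. Exposure to test compounds lasts 16 h at 37 C in medium containing 1% charcoal/dextran-treated serum.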

For assay [5] the target is unchanged. As to the kind of experiment: qHTS assay for small molecule antagonists of peroxisome proliferator-activated receptor gamma signaling (AID 588537; active = well fitted inhibition curve with a large enough effect in the signal ratio, with a control signal flat, not every such curve was filed as active; the % refers to the signal ratio;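 note: reporter cells co-stimulated with 50 nM rosiglitazone agonist during compound treatment; % of control where 0% means no effect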). The gist of the method:
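Step one: plate 3000 HEK293 UAS-bla cells per well in medium with 1% stripped serum and hold 6-6.5 h at 37 C. Step two: add compound and 50 nM agonist for 16 h. Step three: CCF4 loading, fluorescence read.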

The target in assay [6] is Vitamin D3 receptor (Homo sapiens) (UniProt P11473). As to the kind of experiment: qHTS assay for small molecule antagonists of vitamin D receptor signaling (AID 588541).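 Note: receptor activated by calcitriol during compound treatment; series mostly up to about 77 µM; % is set by controls: 0 for no effect and ±100 for the full control effect.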 A digest of the protocol: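 VDR-UAS-bla HEK293T cells in 2% charcoal-stripped FBS were stimulated with 1-alpha,25-dihydroxyvitamin D3 (3 nM final) plus compound for 16 h at 37 C. The beta-lactamase CCF4 readout was normalized to 50 nM agonist and DMSO, and Hill fits gave IC50.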
Vitamin D3 receptor (Homo sapiens), sequence (P11473 whole entry, looked up): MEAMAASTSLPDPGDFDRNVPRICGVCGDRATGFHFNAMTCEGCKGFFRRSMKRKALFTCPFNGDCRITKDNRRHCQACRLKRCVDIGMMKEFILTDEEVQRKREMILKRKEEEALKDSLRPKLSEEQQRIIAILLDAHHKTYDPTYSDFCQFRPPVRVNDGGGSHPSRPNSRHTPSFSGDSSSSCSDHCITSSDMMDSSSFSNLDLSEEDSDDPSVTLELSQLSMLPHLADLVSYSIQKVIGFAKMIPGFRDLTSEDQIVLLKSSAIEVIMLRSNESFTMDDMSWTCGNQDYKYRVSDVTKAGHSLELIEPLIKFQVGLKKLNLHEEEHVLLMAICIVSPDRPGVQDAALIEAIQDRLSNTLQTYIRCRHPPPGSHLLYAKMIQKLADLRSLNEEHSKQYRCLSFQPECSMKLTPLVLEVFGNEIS

The target is the same in assay [7]. Kind of assay: qHTS assay for small molecule agonists of vitamin D receptor signaling (AID 588543).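 Note: 0% = DMSO basal and 100% = reference agonist control.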 The gist of the method: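 Reporter cells (HEK293T, VDR-UAS-bla) were seeded in medium with 2% charcoal-stripped serum and incubated 5 h, then compounds in concentration series were added for 16 h at 37 °C. Stimulation was scaled between DMSO basal and 50 nM 1α,25-dihydroxyvitamin D3.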

The target of assay [8] is Retinoic acid receptor RXR-alpha (Homo sapiens) (UniProt P19793). As to the kind of experiment: qHTS assay for small molecule agonists of retinoid X receptor alpha signaling (AID 588544).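 Note: 0% = DMSO basal wells and 100% = reference agonist.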
Retinoic acid receptor RXR-alpha (Homo sapiens), sequence (P19793 whole entry, looked up): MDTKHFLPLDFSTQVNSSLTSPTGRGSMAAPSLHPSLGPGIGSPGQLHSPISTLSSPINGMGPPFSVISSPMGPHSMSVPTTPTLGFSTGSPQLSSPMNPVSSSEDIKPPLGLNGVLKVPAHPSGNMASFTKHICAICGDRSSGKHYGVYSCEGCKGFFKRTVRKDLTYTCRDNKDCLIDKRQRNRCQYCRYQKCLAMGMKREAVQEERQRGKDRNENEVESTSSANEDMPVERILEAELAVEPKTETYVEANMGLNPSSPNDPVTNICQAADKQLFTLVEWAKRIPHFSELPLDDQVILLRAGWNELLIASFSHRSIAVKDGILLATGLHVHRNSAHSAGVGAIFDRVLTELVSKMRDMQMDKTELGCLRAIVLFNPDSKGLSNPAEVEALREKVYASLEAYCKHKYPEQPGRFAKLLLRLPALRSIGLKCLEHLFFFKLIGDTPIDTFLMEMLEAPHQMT
The target in assay [9] is Thyroid hormone receptor beta (Homo sapiens) (UniProt P10828). As to the kind of experiment: qHTS assay for small molecule agonists of thyroid hormone receptor beta signaling (AID 588545).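 Note: 0% = DMSO only and 100% = 10 nM T3.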 A digest of the protocol: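 Stimulation of a TR-driven beta-lactamase reporter was quantified in GripTite HEK 293 cells. Compound series ran for 18 hrs; curves were normalized to T3 and DMSO controls and fitted to yield EC50.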
Thyroid hormone receptor beta (Homo sapiens), sequence (P10828 whole entry, looked up): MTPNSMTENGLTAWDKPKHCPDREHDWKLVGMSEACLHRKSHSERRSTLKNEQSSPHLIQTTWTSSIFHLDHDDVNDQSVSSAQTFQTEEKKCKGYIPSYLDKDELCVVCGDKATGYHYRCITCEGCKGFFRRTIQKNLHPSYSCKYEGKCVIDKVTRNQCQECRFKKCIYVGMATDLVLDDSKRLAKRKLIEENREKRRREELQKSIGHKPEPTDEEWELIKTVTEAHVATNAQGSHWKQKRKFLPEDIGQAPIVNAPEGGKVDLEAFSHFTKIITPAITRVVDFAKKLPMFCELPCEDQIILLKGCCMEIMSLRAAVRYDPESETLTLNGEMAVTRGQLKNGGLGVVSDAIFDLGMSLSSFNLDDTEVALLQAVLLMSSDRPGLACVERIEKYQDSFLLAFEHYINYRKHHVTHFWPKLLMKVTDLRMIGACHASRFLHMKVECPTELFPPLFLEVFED

Assay [10] can be described thus: qHTS assay for small molecule antagonists of retinoid X receptor alpha signaling (AID 588546; active = well fitted inhibition curve with a large enough effect in the signal ratio, with a control signal flat, not every such curve was filed as active; the % refers to the signal ratio;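 note: cells stimulated with 9-cis-retinoic acid as agonist; % is set by controls: 0 for no effect and ±100 for the full control effect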). The note with it: HEK293T RXRa-UAS-bla, beta-lactamase ratio, antagonist mode; measured here: W530 green channel, cytotoxicity proxy. A digest of the protocol:
(§1)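 Beta-lactamase reporter inhibition, read as CCF4 fluorescence ratio (ex 405, em 460/530 nm) after 2 h at RT. HEK293T UAS-bla cells, 2500/well, were stimulated with 9-cis-RA at 500 or 100 nM final alongside test compound for 18 h at 37 C.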

Assay [11] addresses Thyroid hormone receptor beta (Homo sapiens) (UniProt P10828). As to the kind of experiment: qHTS assay for small molecule antagonists of thyroid hormone receptor beta signaling (AID 588547; active = well fitted inhibition curve with a large enough effect in the signal ratio, with a control signal flat, not every such curve was filed as active; the % refers to the signal ratio). The note with it: TR-UAS-bla HEK293, beta-lactamase ratio, antagonist mode, 18 h. A digest of the protocol:
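TR-UAS-bla GripTite HEK293 cells in 2% charcoal/dextran FBS medium; compounds 0.59 nM to 92 uM with T3 at 0.4nM final, 18 h at 37 C. Beta-lactamase read by CCF4 fluorescence (460/530 nm); Hill fits gave IC50 and efficacy.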

A short description of assay [12]: qHTS assay for small molecule activators of the p53 signaling pathway (AID 651743; active = well fitted activation curve with a large enough effect in the signal ratio, not every such curve was filed as active; the % refers to the signal ratio; note: series mostly up to about 92 µM; % of control where 0% means no effect). The note with it: HCT-116 p53RE-bla, beta-lactamase FRET ratio, 16 h; activation: stronger effect = higher value. A digest of the protocol: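 HCT-116 p53RE-bla, 4,000 cells/well; 5 h settle; cpd/DMSO 16 h, 37 C; LiveBLAzer B/G 2 h RT; fluorescence intensity.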
The target of assay [13] is Peroxisome proliferator-activated receptor alpha (Homo sapiens) (UniProt Q07869). Kind of assay: qHTS assay for small molecule agonists of the peroxisome proliferator-activated receptor alpha (PPARalpha) signaling pathway (AID 651778; active = well fitted curve in the direction sought with a large enough effect; an effect the other way counts as inactive or inconclusive; note: % of control where 0% means no effect). The following applies: PathHunter PPARalpha complementation, chemiluminescence, 6 h; max response: stronger effect = higher value. The gist of the method:
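Enzyme-fragment complementation assay in which ligand-bound PPARalpha translocates and forms an active enzyme that generates chemiluminescence. Cells were plated overnight, exposed to compound for 6 hr at 37 C, and then given detection reagent for 60 min at room temperature.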

A short description of assay [14]: qHTS assay for small molecule agonists of the antioxidant response element (ARE) signaling pathway measured by Nrf2-dependant transcriptional activity (AID 720636; active = well fitted curve in the direction sought with a large enough effect in the repeat runs; an effect the other way counts as inactive or inconclusive; note: % of control where 0% means no effect). The gist of the method:
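Nrf2-dependent transcription read as ONE-Glo luciferase signal from ARE-luc HepG2 reporter cells after 16 hr compound treatment at 37 C, 5% CO2, in assay medium with 1% dialyzed FBS.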

The nature of assay [15]: qHTS assay for small molecule agonists of the antioxidant response element (ARE) signaling pathway measured by Nrf2-dependant transcriptional activity - cell viability counter screen (AID 720653; active = well fitted curve in the direction sought with a large enough effect in the repeat runs; an effect the other way counts as inactive or inconclusive; note: % is set by controls: 0 for no effect and ±100 for the full control effect). The following applies: ARE-bla HepG2 viability, CellTiter-Glo ATP luminescence, 16 h; max response: stronger effect = lower value. The gist of the method:
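ARE-bla HepG2 cells treated with compounds for 16 h at 37C; this counter screen measures viability as intracellular ATP by CellTiter-Glo luminescence after 30 min at room temperature.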

Assay [16] is described as follows: qHTS assay for cell viability of HEK293 cells (AID 743288; active = well fitted curve in the direction sought with a large enough effect; an effect the other way counts as inactive or inconclusive; note: % is set by controls: 0 for no effect and ±100 for the full control effect; nearly all actives have a fitted effect of over 50% in size). The note with it: ATP luminescence (CellTiter-Glo), 18 h; max response: stronger effect = lower value. A digest of the protocol:
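HEK293 parental, 2,000 cells/well; ≥5 h pre-incubation 37 C; pintool compound addition; 18 h, 37 C; CellTiter-Glo 30 min RT; luminescence read.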

Assay [17] has as its target Retinoic acid receptor RXR-alpha (Homo sapiens) (UniProt P19793). Kind of assay: qHTS assay for small molecule antagonists of retinoid X receptor alpha signaling (AID 588546).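 Note: cells stimulated with 9-cis-retinoic acid as agonist; % is set by controls: 0 for no effect and ±100 for the full control effect.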 The note with it: HEK293T RXRa-UAS-bla, beta-lactamase ratio, antagonist mode. The gist of the method:
as §1

Assay [18] in a line: qHTS assay for environmental chemicals that activate the Aryl hydrocarbon Receptor (AhR) signaling pathway (AID 651777; active = well fitted curve in the direction sought with a large enough effect; an effect the other way counts as inactive or inconclusive; note: % of control where 0% means no effect; nearly all actives have a fitted effect of over 15% in size). The note with it: 1A2-DRE human hepatoma cells, luciferase, 24 h; activation: stronger effect = higher value. A digest of the protocol:
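Luminescence (One-Glo, 30 min, room temperature) reports AhR-driven luciferase in stably transfected human hepatoma cells bearing DRE and CYP1A2 promoter. Cells (1,200/well) were treated with compound for 24 hr at 37 C in qHTS format.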

Assay [19] in a line: qHTS assay for cell viability of the p53RE-bla HCT-116 cell line (AID 743292; active = well fitted curve in the direction sought with a large enough effect; an effect the other way counts as inactive or inconclusive; note: % is set by controls: 0 for no effect and ±100 for the full control effect; nearly all actives have a fitted effect of over 55% in size). A digest of the protocol: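 ATP-based luminescent viability (CellTiter-Glo, 30 min RT) after 16 h compound treatment at 37 C of p53RE-bla HCT-116 cells, seeded at 4,000 cells/well and rested 5 h before dosing.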
In assay [20] the target is Nuclear receptor subfamily 1 group I member 2 (Rattus norvegicus) (UniProt Q9R1A7). As to the kind of experiment: qHTS assay for small molecule activators of the rat pregnane X receptor (rPXR) signaling pathway (AID 651751; call rule not given here; note: 0% is about no effect). The following applies: rPXR reporter cells, luciferase (One-Glo), 24 h.
Nuclear receptor subfamily 1 group I member 2 (Rattus norvegicus), sequence (Q9R1A7 whole entry, looked up): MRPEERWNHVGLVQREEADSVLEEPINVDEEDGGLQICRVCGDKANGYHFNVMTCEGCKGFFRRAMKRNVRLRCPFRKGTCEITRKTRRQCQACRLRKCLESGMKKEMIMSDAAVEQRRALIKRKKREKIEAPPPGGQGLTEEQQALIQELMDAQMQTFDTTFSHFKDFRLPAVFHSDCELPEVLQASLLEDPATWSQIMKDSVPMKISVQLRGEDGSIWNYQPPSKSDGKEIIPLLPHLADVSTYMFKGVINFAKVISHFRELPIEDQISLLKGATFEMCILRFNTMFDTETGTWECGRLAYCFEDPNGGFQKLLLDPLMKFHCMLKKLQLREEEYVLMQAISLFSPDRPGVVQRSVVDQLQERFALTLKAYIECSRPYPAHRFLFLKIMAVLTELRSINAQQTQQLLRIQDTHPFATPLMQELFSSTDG

Estrogen receptor (Homo sapiens), sequence (P03372 whole entry, looked up): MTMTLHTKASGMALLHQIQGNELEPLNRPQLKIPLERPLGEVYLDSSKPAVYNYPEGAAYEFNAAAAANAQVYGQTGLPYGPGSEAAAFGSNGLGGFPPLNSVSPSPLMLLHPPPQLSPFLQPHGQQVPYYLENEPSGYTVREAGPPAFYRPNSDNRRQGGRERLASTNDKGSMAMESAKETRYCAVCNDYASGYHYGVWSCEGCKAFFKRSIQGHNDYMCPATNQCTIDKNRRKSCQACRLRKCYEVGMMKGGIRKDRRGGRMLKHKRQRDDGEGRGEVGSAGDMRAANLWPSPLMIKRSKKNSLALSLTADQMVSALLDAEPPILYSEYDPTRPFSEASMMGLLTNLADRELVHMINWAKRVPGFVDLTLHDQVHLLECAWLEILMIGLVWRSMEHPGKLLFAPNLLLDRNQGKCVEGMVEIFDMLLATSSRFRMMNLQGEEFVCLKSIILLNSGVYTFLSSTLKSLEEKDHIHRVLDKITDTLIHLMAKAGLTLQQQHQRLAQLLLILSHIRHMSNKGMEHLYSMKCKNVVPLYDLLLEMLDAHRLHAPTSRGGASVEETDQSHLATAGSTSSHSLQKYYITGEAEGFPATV
Peroxisome proliferator-activated receptor alpha (Homo sapiens), sequence (Q07869 whole entry, looked up, the tested form may be a part): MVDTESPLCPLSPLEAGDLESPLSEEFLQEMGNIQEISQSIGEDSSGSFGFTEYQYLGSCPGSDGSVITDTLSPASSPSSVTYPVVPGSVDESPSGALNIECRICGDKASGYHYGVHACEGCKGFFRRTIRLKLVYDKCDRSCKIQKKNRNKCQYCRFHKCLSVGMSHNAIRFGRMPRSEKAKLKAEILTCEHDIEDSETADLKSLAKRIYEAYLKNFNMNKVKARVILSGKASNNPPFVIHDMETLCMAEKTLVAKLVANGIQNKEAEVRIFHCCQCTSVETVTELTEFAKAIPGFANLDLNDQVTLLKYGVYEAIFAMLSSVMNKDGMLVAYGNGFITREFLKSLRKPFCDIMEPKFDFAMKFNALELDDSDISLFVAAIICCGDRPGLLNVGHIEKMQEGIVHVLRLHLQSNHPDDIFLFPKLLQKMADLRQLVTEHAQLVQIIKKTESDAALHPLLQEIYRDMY
Peroxisome proliferator-activated receptor gamma (Homo sapiens), sequence (P37231 whole entry, looked up): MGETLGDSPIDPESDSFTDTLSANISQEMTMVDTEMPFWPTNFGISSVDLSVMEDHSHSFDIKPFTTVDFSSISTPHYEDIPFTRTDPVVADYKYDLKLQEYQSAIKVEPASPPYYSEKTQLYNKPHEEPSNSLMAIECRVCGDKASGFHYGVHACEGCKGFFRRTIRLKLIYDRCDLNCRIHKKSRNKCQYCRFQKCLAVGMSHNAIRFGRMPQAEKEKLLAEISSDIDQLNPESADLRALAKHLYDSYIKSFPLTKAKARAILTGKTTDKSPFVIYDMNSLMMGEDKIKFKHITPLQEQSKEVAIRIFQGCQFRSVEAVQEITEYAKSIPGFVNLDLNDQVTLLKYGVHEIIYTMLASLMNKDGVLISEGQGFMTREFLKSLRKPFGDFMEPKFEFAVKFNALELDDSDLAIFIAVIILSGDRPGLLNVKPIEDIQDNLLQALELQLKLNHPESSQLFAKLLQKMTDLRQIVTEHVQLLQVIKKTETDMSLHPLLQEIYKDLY
Peroxisome proliferator-activated receptor delta (Homo sapiens), sequence (Q03181 whole entry, looked up): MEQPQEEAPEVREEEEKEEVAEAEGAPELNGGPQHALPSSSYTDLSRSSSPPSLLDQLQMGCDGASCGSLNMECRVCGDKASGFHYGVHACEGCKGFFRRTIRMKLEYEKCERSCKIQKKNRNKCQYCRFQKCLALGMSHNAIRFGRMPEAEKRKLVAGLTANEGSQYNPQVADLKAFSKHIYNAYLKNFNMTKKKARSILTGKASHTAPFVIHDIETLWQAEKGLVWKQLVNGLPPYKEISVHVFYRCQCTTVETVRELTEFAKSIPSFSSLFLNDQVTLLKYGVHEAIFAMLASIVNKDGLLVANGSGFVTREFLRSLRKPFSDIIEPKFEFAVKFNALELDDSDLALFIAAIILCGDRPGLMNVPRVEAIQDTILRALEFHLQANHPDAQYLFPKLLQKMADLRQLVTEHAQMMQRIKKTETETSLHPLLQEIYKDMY

For `CCCC1COC(Cn2cncn2)(c2ccc(Cl)cc2Cl)O1` (configuration not stated), the Potency entry in [1], in assay [2], in [4], in assay [5], in assay [6] and in assay [8] was “inactive” each time. Further, the Potency result in assay [9] and in assay [14] was “inactive” each time. Further, the outcome in assay [3] and in [7] was inactive. The max response in [10] was 5.44%; in assay [13] it was -0.724% (inactive) and -0.169% (inactive); in [15], -18.4% (inactive) and -18.3% (inactive); in assay [16], -21.6% (inactive) and -21.9% (inactive). The activity change % (negative = inhibition) in assay [11] is 12.9% (inactive) and 0.314% (inactive). Also, the activation in [12] was -6.14% (inactive).

As for `C/C=C(\C)C(=O)O[C@H]1C[C@@H](OC(C)=O)[C@@]2(C(=O)OC)CO[C@H]3[C@@H](O)[C@@](C)([C@]45O[C@@]4(C)[C@H]4C[C@@H]5O[C@@H]5OC=C[C@@]54O)[C@H]4[C@]1(CO[C@]4(O)C(=O)OC)[C@@H]32`, the Potency entry in [1], in [2], in [4], in assay [5], in assay [6] and in assay [8] was “inactive” each time. The Potency entry in assay [9], in assay [14] and in [19] was “inactive” throughout. The molecule was classed as inactive in assay [3] and in assay [7]. The max response in [10] is -5.84%; in assay [17] it was 9.93% (inactive); in [13] it was -3.71% (inactive); in assay [15], -22.9% (inactive). Besides, the activity change % (negative = inhibition) in [11] was 7.18% (inactive). For the same molecule, the activation in assay [18] was -0.999% (inactive).

For `CNC(=O)Oc1cccc2c1OC(C)(C)C2O` (configuration not stated), the Potency result in assay [1], in assay [2], in assay [4], in assay [6], in assay [8] and in assay [14] was “inactive” each time. Further, the Potency entry in assay [19] was “inactive”. Also, the call in assay [3] and in assay [7] was inactive. Further, the max response is -12.4% in [10]; -10.3% (inactive) in [17]; -1.14% (inactive) in assay [13]; -15.8% (inactive) in assay [15]; -0.251% (inactive) in assay [16]; -0.827% (inactive) in [20]. Also, the activity change % (negative = inhibition) in [11] is 7.05% (inactive). In addition, the activation is -0.021% (inactive) in [12] and 0.301% (inactive) in [18].

For the molecule `CCOC1Oc2ccc(OS(C)(=O)=O)cc2C1(C)C` (configuration not stated), the Potency entry in [1], in assay [2], in assay [4], in [5], in assay [6] and in assay [8] was “inactive” each time. Moreover, the Potency result in assay [9] and in assay [19] was “inactive” throughout. Also, the call in assay [3] and in [7] was inactive. The max response in [10] is -7.46%; in assay [17] it was -7.44% (inactive); in assay [13], -0.11% (inactive); in [15] it was -22.7% (inactive); in assay [16], -23.7% (inactive); in [20] it was 11.5% (inactive).

With `Cc1cnc(C2=NC(C)(C(C)C)C(=O)N2)c(C(=O)O)c1` (configuration not stated), the Potency entry in assay [1], in [2], in assay [4], in assay [5], in [6] and in assay [8] was “inactive” each time. For the same molecule, the Potency result in assay [9], in [14] and in assay [19] was “inactive” throughout. Besides, the call in assay [3] and in assay [7] was inactive. Besides, the max response in [10] was 8.17%; in [17], 9.76% (inactive); in assay [13] it was -1.29% (inactive) and -1.68% (inactive); in assay [15], -15.3% (inactive) and 23.5% (inactive); in assay [16], -9.43% (inactive) and 4.33% (inactive); in [20] it was 5.11% (inactive) and -5.71% (inactive). The activity change % (negative = inhibition) in assay [11] is -3.72% (inactive) and -20.5% (inactive). Besides, the activation in [18] is 1.97% (inactive) and -3.27% (inactive).

As to `O=[As](O)(O)O`, the Potency result in assay [1], in [2], in assay [4], in [6], in [8] and in assay [9] was “inactive” throughout. The molecule was classed as inactive in assay [3] and in assay [7]. In addition, the max response in assay [10] is -3.47%; in assay [13] it was 0.0106% (inactive); in [15] it was -8.77% (inactive); in assay [16] it was -4.83% (inactive); in assay [20], -1.48% (inactive). The activity change % (negative = inhibition) in [11] is -13.2% (inactive). Moreover, the values for the activation in [12] and in assay [18] were -0.546% (inactive) and -0.386% (inactive), respectively.
